Assay results from the supplement of paper PMC10849652.
About 8,800 targets were measured; listed, in parts, are those with a hit and a random draw of the rest. About 0.5% of all pairs of compound and target were hits.

Columns and labels:
Assay in all cases: log2 fold change, soluble protein after heating vs DMSO (PISA); higher = thermal stabilisation; K562 lysate, 10 uM; active = over 0.2 and 3.5 SD of the protein, either way, in both replicates (recomputed)
[1] = compound: CN1CC[C@H](c2c(O)cc(O)c3c(=O)cc(-c4ccccc4Cl)oc23)[C@H](O)C1 [alvocidib]
How it was run: (§1)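 Pellets of K562 cells were dounce-homogenised in PBS pH 7.4 with 1 mM MgCl2, and the crude extract was held at 1 mg/mL protein for a 30 min treatment with 10 μM compound. Aliquots were heated for 3 min over 48°C-58°C and pooled before NP-40 was added to 0.5% at 4°C. The supernatant from 21,000xg for 90 min was quantified by TMTpro 16plex LC-MS/MS with channel sums equalised. Values are reported from duplicates as log-two fold change in thermal stability relative to solvent controls.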

[2] = compound: CN1CCc2c(c3ccccc3n2Cc2ccc(C(=O)NO)cc2)C1 [Tubastatin A]
How it was run: as §1

[3] = compound: CNC(=O)C1=CC=CC=C1NC2=NC(=NC=C2Cl)NC3=C(C=C(C=C3)N4CCOCC4)OC
How it was run: as §1

[4] = compound: CNC(=O)c1ccc(Nc2ncc(C(F)(F)F)c(NCc3nccnc3N(C)S(C)(=O)=O)n2)cc1 [defactinib]
How it was run: as §1

[5] = compound: CNc1nc(-c2ccc3c(N)n[nH]c3c2)cc(N2C[C@@H](C(=O)NC3CCCCC3)CC[C@H]2C)n1
How it was run: as §1

[6] = compound: COC(=O)N[C@@H](C)CNc1nccc(-c2cn(C(C)C)nc2-c2cc(Cl)cc(NS(C)(=O)=O)c2F)n1 [encorafenib]
How it was run: as §1

[7] = compound: COC(=O)[C@H](CCSC)NC(=O)C1=C(C=C(C=C1)NC[C@H](CS)N)C2=CC=CC=C2
How it was run: as §1

[8] = compound: COc1cc(Nc2ncc3c(n2)-c2ccc(Cl)cc2C(c2c(F)cccc2OC)=NC3)ccc1C(=O)O [alisertib]
How it was run: as §1

[9] = compound: COc1cc2nc(-c3cc(F)ccc3O)nc(N[C@@H]3CNC[C@H]3C(C)(C)O)c2cc1OC
How it was run: as §1

[10] = compound: COc1cc2ncnc(Nc3ccc(F)c(Cl)c3)c2cc1OCCCN1CCOCC1 [gefitinib]
How it was run: as §1

Measured: log2 fold change

AKAP11 (UniProt Q9UKA4)
Sequence of UniProt Q9UKA4 (Q9UKA4 whole entry, looked up): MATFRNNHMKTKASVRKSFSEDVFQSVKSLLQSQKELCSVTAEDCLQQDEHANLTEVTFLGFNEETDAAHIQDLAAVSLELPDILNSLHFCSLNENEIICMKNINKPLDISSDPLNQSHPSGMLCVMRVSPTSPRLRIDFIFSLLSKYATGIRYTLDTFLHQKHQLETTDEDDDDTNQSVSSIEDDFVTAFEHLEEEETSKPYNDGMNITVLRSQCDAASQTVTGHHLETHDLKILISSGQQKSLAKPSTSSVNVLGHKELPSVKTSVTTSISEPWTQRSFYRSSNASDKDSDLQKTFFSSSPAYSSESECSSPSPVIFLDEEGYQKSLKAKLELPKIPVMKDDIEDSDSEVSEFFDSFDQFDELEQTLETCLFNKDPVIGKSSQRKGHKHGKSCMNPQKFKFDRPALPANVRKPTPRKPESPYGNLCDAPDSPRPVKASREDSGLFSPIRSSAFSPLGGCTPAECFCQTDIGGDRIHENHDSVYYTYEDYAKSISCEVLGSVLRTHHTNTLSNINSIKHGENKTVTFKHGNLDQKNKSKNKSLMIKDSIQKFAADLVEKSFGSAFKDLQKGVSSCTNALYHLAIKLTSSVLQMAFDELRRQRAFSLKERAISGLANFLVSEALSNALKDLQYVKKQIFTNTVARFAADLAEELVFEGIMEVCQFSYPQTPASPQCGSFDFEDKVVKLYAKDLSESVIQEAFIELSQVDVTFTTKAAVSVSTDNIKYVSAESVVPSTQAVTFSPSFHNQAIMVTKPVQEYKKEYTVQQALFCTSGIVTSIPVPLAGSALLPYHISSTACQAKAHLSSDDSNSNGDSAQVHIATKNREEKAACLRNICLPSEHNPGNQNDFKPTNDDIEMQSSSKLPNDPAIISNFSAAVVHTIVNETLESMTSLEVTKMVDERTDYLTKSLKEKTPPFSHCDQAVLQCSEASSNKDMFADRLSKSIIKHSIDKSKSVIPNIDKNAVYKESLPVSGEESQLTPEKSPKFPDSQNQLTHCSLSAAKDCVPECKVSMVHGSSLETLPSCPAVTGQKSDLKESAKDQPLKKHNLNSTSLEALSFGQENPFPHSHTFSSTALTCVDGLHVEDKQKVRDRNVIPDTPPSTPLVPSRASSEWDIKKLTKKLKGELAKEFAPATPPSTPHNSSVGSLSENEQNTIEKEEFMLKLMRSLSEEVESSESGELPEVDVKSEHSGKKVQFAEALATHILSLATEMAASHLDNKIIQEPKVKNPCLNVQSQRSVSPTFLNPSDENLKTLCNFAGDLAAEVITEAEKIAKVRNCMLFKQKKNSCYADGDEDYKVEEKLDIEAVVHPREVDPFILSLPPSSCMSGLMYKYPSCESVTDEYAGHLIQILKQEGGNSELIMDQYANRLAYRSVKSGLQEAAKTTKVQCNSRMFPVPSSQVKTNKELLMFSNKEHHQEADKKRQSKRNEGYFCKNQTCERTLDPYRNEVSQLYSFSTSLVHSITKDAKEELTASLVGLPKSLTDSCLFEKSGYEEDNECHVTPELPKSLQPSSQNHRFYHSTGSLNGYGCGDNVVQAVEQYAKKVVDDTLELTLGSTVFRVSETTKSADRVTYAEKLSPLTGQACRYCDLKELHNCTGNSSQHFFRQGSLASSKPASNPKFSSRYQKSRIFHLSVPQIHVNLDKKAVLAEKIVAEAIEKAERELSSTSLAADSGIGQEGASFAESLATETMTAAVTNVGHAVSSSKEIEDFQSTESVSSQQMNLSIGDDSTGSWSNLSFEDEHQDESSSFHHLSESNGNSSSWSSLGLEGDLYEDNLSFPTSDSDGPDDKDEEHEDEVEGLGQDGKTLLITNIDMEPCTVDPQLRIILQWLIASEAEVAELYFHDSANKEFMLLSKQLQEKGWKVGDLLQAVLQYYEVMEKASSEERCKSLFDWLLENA
inactive: [1] 0.032 | [2] 0.026 | [3] 0.001 | [4] 0.093 | [5] -0.01 | [6] -0.03 | [7] 0.144 | [8] -0.022 | [9] -0.119 | [10] -0.114

AKT1 (UniProt P31749)
Sequence of UniProt P31749 (P31749 whole entry, looked up): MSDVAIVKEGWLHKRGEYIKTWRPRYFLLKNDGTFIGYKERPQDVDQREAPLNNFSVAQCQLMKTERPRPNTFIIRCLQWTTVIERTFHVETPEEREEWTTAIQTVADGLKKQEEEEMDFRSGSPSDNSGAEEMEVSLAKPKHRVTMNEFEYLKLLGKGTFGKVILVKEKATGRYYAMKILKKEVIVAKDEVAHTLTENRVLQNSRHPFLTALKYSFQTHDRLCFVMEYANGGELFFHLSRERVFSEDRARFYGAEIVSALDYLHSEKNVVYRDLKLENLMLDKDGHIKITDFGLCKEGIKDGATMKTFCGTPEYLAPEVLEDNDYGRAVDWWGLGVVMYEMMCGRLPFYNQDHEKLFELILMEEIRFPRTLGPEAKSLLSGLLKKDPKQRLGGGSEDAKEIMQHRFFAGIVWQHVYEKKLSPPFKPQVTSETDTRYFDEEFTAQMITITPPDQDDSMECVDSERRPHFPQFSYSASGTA
inactive: [1] -0.002 | [2] -0.018 | [3] 0.036 | [4] 0.038 | [5] -0.05 | [6] 0.084 | [7] 0.093 | [8] 0.019 | [9] 0.003 | [10] -0.05

ACLY (UniProt P53396)
Sequence of UniProt P53396 (P53396 whole entry, looked up): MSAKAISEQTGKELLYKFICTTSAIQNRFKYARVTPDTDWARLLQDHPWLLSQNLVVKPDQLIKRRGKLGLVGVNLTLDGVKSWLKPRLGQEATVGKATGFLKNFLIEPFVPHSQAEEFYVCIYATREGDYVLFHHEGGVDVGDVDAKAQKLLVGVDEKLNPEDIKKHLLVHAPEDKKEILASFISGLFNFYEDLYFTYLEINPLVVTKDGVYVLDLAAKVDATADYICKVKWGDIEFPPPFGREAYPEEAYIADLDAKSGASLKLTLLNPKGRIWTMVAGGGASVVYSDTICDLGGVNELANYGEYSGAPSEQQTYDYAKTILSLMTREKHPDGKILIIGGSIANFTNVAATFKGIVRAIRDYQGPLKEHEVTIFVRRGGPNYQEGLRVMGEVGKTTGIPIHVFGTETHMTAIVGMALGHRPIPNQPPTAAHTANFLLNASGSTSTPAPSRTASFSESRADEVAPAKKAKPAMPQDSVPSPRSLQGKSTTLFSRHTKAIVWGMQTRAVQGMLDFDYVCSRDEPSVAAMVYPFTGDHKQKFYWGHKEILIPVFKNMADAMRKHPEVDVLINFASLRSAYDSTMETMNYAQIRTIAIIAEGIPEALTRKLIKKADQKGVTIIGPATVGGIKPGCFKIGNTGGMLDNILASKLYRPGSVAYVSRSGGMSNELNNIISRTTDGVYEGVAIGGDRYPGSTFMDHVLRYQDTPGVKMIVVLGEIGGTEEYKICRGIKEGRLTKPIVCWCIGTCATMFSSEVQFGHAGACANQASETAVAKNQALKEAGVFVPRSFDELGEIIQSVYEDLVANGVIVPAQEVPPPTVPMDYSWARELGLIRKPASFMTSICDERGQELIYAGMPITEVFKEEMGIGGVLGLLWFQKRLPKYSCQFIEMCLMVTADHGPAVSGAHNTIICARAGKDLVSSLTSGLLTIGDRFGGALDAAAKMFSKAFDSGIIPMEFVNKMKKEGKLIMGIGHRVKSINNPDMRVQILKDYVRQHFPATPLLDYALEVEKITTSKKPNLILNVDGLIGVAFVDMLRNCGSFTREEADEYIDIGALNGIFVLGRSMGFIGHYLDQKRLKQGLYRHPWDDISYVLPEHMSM
inactive: [1] 0.022 | [2] 0.078 | [3] -0.006 | [4] -0.036 | [5] 0.01 | [6] -0.043 | [7] 0.133 | [8] 0.016 | [9] 0.003 | [10] 0.004

ALDH1A1 (UniProt P00352)
Sequence of UniProt P00352 (P00352 whole entry, looked up): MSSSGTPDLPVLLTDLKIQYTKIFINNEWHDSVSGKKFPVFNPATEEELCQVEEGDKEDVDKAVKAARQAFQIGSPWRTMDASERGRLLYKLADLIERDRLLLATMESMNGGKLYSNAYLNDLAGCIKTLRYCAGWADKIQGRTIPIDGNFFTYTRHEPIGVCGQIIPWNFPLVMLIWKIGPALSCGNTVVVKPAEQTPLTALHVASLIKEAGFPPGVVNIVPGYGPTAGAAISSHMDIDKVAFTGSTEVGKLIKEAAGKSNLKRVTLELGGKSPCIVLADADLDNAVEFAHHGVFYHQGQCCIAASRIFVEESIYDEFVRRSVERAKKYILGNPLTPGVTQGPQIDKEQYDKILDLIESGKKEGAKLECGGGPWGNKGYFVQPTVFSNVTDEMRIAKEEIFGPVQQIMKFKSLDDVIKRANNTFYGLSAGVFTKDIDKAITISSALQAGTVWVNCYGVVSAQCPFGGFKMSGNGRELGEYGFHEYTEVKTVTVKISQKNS
inactive: [1] 0.06 | [2] -0.004 | [3] 0.004 | [4] -0.007 | [5] -0.037 | [6] -0.009 | [7] -0.043 | [8] 0.01 | [9] -0.001 | [10] -0.017

AMD1 (UniProt P17707)
Sequence of UniProt P17707 (P17707 whole entry, looked up): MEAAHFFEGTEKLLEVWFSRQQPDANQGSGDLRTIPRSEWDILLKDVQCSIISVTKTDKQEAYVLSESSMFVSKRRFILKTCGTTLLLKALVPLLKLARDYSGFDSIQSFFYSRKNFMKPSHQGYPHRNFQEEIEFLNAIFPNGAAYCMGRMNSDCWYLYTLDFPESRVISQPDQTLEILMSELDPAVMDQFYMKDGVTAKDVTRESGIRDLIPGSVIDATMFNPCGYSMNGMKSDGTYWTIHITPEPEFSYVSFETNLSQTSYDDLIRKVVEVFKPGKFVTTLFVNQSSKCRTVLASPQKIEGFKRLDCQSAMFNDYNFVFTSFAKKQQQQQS
inactive: [1] -0.039 | [2] -0.084 | [3] 0.071 | [4] -0.003 | [5] 0.008 | [6] -0.08 | [7] -0.107 | [8] 0.027 | [9] 0.261 | [10] 0.041

ACACA isoform 4 (UniProt Q13085)
inactive: [1] 0.016 | [2] -0.115 | [3] -0.011 | [4] -0.008 | [5] -0.02 | [6] 0.032 | [7] -0.16 | [8] 0.014 | [9] 0 | [10] -0.004

ACTG1 (UniProt I3L4N8)
inactive: [1] 0.089 | [2] 0.119 | [3] 0.046 | [4] -0.142 | [5] -0.005 | [6] 0.209 | [7] 0 | [8] -0.198 | [9] -0.003 | [10] -0.115

ADD1 isoform 3 (UniProt P35611)
Sequence of UniProt P35611 (P35611 whole entry, looked up): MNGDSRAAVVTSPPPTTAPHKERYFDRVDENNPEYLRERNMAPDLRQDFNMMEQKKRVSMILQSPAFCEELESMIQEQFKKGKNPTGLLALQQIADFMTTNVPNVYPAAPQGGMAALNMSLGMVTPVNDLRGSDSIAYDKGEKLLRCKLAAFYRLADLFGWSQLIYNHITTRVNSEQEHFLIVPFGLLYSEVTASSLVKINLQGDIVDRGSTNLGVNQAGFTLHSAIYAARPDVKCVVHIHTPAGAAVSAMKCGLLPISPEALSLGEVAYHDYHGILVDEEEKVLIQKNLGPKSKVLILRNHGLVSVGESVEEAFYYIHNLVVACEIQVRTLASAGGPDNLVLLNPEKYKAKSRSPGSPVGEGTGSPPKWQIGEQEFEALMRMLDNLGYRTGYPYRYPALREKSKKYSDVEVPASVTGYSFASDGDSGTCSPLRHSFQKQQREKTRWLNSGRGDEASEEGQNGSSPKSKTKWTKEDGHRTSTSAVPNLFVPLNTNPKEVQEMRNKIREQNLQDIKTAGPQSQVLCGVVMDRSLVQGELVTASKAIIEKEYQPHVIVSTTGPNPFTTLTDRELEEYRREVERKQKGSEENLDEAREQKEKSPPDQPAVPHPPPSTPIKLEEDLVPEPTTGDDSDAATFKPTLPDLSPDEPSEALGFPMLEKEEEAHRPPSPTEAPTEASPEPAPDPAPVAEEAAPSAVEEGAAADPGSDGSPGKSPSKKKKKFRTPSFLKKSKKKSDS
inactive: [1] 0.016 | [2] 0.007 | [3] -0.013 | [4] 0.015 | [5] 0.031 | [6] 0.004 | [7] -0.034 | [8] 0.03 | [9] 0.006 | [10] -0.01

AKAP8 (UniProt O43823)
inactive: [1] -0.031 | [2] -0.038 | [3] -0.059 | [4] -0.001 | [5] -0.073 | [6] 0.072 | [7] -0.098 | [8] 0.02 | [9] 0.058 | [10] -0.042

ANAPC7 (UniProt Q9UJX3)
inactive: [1] 0.011 | [2] -0.1 | [3] 0.036 | [4] 0.014 | [5] -0.03 | [6] 0.026 | [7] 0.002 | [8] -0.001 | [9] 0.005 | [10] 0.017

AMPD3 isoform 4 (UniProt Q01432)
inactive: [1] 0.012 | [2] 0.027 | [3] 0.015 | [4] 0.011 | [5] -0.034 | [6] -0.013 | [7] 0.103 | [8] 0.008 | [9] -0.068 | [10] 0.012

ANKRD27 (UniProt Q96NW4)
inactive: [1] -0.056 | [2] -0.118 | [3] 0.046 | [4] 0.035 | [5] 0.003 | [6] -0.007 | [7] 0.103 | [8] -0.053 | [9] -0.087 | [10] 0.03

ALDH5A1 isoform 2 (UniProt P51649)
inactive: [1] 0.063 | [2] 0.048 | [3] 0.007 | [4] 0.016 | [5] -0.02 | [6] -0.028 | [7] 0.077 | [8] 0.001 | [9] 0.006 | [10] -0.042
